From the supplement of paper PMC10849652
The full data set covers some 8,800 targets. This sample favours those with a hit. About 0.5% of all pairs of compound and target were hits. Values without a mark were called inactive.

Key:
Experiment in all cases: log2 fold change, soluble protein after heating vs DMSO (PISA); higher = thermal stabilisation; K562 lysate, 10 uM; active = over 0.2 and 3.5 SD of the protein, either way, in both replicates (recomputed)
[1] = compound: C#Cc1cccc(Nc2ncnc3cc(OCCOC)c(OCCOC)cc23)c1 [erlotinib]
Procedure, shortened: (§1)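 The values are log-two fold changes in thermal stability compared with solvent controls and come from duplicates. They were obtained by TMTpro 16plex LC-MS/MS, with channel sums equalised, on the supernatant after 21,000xg for 90 min. That supernatant came from crude K562 extract at 1 mg/mL protein treated with 10 μM compound for 30 min, heated for 3 min across 48°C-58°C, pooled and brought to 0.5% NP-40 at 4°C.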

[2] = compound: C/C(=N\NC(=O)C1=CC(=CC=C1)S(=O)(=O)N2CCOCC2)/C3=C(C=CC(=C3)Cl)O
Procedure, shortened: as §1

[3] = compound: C1=CC(=CC=C1C2=NC3=C(N2)C=C(C=C3)C(=O)N)OC4=CC=C(C=C4)Cl
Procedure, shortened: as §1

[4] = compound: C1=CC2=C(C=CC(=C2)/C=C\3/C(=O)NC(=NCC4=CC=CS4)S3)N=C1
Procedure, shortened: as §1

[5] = compound: C1=CC2=NC=CN=C2C=C1/C=C/3\C(=O)NC(=O)S3
Procedure, shortened: as §1

[6] = compound: C1=CC=C(C=C1)C2=NC(=C(N2)C3=CC=NC=C3)C4=CC(=C(C=C4)Cl)O
Procedure, shortened: as §1

[7] = compound: C1=CC=C2C(=C1)C3=NNC4=CC=CC(=C43)C2=O
Procedure, shortened: as §1

[8] = compound: C1CCN(C1)C(=O)NC2=CC=CC(=C2)NC3=NC=C(C(=N3)NCCC4=CN=CN4)Br
Procedure, shortened: as §1

[9] = compound: C1CN(CCC1(CC2=CC=C(C=C2)Cl)N)C3=NC=NC4=C3C=CN4
Procedure, shortened: as §1

[10] = compound: C1COCCN1CCN2C3=CC=CC=C3N=C2NC(=O)C4=CC(=CC=C4)[N+](=O)[O-] [IRAK-1-4 Inhibitor I]
Procedure, shortened: as §1

[11] = compound: C=CC(=O)N1CCC[C@@H](n2nc(-c3ccc(Oc4ccccc4)cc3)c3c(N)ncnc32)C1 [ibrutinib]
Procedure, shortened: as §1

[12] = compound: CC(=O)c1cnc2ccc(-c3cc(Cl)c(O)c(Cl)c3)nc2c1N[C@H]1CC[C@H](CN(C)C)CC1
Procedure, shortened: as §1

[13] = compound: CC(C)(C)Cn1c(N)nc2ccc(-c3[nH]c(C(C)(C)C)nc3-c3ccc(F)cc3)nc21 [ralimetinib]
Procedure, shortened: as §1

[14] = compound: CC(C)(O)CC(=O)NCCn1ccc2ncnc(Nc3ccc(Oc4cccc(C(F)(F)F)c4)c(Cl)c3)c21
Procedure, shortened: as §1

[15] = compound: CC(C)C1=C2N=C(C=C(N2N=C1)NCC3=CC=CC=C3)NCCCCCCN
Procedure, shortened: as §1

[16] = compound: CC1=C(C(CC(=O)N1)C2=CC=C(C=C2)C(F)(F)F)C(=O)NC3=C(C=C4C(=C3)C=NN4)F
Procedure, shortened: as §1

[17] = compound: CC1=C(C2=C(C=C1)C(=O)C3=CC=CC=C3N2CCCN)C
Procedure, shortened: as §1

[18] = compound: CC1=C(C=C(C=C1)NC(=O)C2=CC(=CC=C2)C(C)(C)C#N)NC3=CC4=C(C=C3)N=CN(C4=O)C
Procedure, shortened: as §1

[19] = compound: CC1=C(C=C(C=C1)NC(=O)C2=CC(=CC=C2)N(C)C)NC(=O)C3=CC=C(C=C3)O
Procedure, shortened: as §1

[20] = compound: CC1=CC=C(C=C1)SC2=C3C=C(SC3=CN=C2)C(=O)N
Procedure, shortened: as §1

UniProt Q9H4B7, sequence (Q9H4B7 whole entry, looked up): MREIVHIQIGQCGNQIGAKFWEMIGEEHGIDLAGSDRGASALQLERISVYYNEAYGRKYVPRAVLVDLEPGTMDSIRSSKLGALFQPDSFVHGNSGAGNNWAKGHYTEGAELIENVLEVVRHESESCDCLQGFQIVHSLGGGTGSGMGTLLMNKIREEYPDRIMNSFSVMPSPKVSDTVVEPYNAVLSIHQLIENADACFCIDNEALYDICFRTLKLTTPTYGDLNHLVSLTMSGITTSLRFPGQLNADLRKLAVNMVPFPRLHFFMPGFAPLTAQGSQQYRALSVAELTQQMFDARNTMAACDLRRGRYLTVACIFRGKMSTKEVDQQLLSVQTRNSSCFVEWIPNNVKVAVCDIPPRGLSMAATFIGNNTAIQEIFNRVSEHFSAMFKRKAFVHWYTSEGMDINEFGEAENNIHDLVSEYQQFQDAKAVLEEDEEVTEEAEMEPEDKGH
UniProt Q6YHU6, sequence (Q6YHU6 whole entry, looked up): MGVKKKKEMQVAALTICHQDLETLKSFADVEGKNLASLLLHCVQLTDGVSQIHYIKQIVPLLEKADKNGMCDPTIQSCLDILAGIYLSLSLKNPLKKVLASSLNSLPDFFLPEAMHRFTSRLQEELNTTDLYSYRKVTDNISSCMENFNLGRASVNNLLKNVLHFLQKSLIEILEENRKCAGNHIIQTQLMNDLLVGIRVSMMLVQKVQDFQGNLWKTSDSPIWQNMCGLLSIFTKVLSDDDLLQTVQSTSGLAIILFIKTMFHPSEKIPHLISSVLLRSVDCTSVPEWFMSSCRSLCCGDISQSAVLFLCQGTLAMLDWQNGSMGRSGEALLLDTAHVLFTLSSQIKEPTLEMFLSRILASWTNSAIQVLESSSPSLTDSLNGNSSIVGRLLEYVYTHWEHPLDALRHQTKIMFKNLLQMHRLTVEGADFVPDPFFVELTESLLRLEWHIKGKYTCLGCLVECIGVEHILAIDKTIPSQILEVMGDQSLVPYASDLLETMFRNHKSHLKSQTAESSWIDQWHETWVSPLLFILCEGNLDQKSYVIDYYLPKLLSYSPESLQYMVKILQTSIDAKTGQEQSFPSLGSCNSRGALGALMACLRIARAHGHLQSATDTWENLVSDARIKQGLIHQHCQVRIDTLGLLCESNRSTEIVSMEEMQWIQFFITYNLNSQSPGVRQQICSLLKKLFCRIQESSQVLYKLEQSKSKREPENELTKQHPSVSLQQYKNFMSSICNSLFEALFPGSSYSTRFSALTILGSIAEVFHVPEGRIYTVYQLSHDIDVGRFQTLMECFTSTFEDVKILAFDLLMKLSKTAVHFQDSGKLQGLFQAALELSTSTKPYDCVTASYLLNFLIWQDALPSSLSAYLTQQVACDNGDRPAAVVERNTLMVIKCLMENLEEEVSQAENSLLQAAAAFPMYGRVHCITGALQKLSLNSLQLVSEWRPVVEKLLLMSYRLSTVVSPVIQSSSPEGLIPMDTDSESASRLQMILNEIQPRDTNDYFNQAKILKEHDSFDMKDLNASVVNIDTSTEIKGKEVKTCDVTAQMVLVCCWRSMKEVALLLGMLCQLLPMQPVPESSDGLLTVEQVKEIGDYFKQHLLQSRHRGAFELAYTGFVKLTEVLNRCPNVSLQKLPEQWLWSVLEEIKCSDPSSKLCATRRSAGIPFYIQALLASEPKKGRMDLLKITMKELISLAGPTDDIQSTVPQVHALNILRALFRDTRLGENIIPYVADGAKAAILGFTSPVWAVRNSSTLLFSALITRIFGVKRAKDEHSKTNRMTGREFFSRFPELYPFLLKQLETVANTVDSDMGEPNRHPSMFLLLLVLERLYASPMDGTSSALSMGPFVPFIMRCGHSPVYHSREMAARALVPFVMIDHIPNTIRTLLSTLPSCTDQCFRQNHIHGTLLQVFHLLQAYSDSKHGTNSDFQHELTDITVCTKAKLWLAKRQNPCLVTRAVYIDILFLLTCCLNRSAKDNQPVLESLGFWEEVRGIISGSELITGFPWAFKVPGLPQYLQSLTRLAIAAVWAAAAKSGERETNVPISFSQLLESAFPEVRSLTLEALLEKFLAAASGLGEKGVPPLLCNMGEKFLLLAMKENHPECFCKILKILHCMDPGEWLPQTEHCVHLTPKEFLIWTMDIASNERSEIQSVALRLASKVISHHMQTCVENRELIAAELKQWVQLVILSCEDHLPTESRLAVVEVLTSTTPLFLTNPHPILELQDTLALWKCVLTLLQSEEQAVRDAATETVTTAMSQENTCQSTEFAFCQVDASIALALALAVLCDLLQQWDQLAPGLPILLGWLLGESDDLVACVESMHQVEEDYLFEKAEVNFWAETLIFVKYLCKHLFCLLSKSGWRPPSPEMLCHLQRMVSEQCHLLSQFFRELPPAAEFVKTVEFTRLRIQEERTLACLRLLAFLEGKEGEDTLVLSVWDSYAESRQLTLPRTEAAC
UniProt Q5BVD1, sequence (Q5BVD1 whole entry, looked up): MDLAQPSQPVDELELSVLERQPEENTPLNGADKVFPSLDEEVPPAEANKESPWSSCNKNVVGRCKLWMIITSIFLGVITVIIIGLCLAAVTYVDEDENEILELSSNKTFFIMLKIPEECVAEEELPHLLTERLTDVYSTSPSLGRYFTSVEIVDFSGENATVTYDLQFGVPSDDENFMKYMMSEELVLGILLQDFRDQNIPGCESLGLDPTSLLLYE
UniProt Q13595, sequence (Q13595 whole entry, looked up): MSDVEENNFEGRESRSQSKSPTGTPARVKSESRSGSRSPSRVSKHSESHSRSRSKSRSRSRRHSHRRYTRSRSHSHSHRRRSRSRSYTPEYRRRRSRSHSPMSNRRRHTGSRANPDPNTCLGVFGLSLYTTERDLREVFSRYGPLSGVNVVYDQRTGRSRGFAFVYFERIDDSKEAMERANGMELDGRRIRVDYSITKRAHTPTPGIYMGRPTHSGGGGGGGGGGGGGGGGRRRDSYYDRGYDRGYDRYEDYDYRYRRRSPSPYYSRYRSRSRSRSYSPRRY
UniProt O43156, sequence (O43156 whole entry, looked up): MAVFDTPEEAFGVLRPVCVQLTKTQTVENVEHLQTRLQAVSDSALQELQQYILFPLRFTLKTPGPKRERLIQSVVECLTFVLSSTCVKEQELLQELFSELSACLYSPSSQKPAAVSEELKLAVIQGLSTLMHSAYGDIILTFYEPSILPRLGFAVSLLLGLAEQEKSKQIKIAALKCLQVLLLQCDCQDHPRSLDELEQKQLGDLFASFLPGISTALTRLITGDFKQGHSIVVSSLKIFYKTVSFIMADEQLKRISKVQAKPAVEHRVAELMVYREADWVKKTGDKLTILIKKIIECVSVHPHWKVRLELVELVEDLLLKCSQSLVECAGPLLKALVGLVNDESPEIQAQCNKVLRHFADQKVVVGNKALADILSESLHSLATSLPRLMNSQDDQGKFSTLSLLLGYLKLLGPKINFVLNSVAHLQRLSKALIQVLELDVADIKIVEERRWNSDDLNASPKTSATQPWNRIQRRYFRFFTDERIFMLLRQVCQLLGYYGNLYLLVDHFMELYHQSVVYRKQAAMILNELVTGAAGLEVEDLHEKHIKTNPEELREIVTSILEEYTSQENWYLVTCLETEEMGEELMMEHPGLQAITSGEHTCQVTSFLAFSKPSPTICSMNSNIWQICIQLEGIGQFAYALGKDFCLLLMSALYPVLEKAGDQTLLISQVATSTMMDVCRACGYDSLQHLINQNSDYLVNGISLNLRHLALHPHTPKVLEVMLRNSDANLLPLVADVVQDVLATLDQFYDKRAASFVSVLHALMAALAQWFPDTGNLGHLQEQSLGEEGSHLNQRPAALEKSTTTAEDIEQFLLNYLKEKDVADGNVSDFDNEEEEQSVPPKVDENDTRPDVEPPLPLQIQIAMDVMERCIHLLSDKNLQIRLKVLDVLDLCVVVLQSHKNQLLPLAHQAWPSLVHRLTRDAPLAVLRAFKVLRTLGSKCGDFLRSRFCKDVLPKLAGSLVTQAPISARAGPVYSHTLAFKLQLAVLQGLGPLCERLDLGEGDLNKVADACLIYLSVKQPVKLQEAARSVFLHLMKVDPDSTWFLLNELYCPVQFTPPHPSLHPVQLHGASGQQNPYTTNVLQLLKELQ
UniProt Q9BUB7, sequence (Q9BUB7 whole entry, looked up): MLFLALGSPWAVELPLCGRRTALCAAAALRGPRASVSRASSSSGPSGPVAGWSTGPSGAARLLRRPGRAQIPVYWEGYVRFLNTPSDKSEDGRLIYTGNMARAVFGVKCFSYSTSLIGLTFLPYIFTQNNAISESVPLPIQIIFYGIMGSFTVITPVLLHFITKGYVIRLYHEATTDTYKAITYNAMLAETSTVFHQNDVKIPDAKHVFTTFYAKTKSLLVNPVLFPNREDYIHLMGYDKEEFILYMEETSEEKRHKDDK
UniProt P04818, sequence (P04818 whole entry, looked up): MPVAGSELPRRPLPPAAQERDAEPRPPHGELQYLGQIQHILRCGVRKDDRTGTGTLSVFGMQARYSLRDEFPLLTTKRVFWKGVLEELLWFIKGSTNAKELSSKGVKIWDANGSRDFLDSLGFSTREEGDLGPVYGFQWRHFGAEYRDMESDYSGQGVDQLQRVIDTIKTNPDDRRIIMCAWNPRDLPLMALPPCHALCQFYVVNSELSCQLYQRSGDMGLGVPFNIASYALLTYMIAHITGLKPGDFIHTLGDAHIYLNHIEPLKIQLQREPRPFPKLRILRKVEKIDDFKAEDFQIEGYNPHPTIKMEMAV
UniProt P67936, sequence (P67936 whole entry, looked up): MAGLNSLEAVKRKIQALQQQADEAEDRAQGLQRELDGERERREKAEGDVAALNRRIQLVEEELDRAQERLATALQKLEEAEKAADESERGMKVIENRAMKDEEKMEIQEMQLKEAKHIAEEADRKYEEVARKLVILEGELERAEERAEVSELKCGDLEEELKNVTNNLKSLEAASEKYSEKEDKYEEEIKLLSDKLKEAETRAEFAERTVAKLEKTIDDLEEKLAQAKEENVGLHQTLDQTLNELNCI

Target	log2 fold change [1]	log2 fold change [2]	log2 fold change [3]	log2 fold change [4]	log2 fold change [5]	log2 fold change [6]	log2 fold change [7]	log2 fold change [8]	log2 fold change [9]	log2 fold change [10]	log2 fold change [11]	log2 fold change [12]	log2 fold change [13]	log2 fold change [14]	log2 fold change [15]	log2 fold change [16]	log2 fold change [17]	log2 fold change [18]	log2 fold change [19]	log2 fold change [20]
TGOLN2 isoform 7 (UniProt O43493)	-0.108	0.007	0	0.022	-0.036	-0.021	0.012	-0.025	0.011	0.029	-0.023	0.013	-0.065	-0.058	0.003	0.009	0.005	-0.033	0.051	-0.013
THADA (UniProt Q6YHU6)	0.059	-0.003	0	0.004	-0.011	-0.004	-0.017	-0.024	0.017	-0.017	0.011	0.006	-0.009	-0.029	-0.016	-0.01	0.012	0.028	0.03	0.013
TYMS (UniProt P04818)	0.016	0.041	0.011	-0.032	0.032	-0.026	0.019	0.035	-0.004	-0.008	-0.041	-0.017	0.014	0.029	0.01	0.001	0.043	-0.005	-0.001	-0.022
TTF2 (UniProt Q9UNY4)	0.043	-0.003	0.063	-0.001	-0.026	0.042	-0.046	0.039	0.032	-0.006	0.003	-0.121	0.035	-0.006	-0.02	0.037	-0.084	-0.058	-0.018	-0.115
TRA2A (UniProt Q13595)	-0.164	-0.261	-0.092	-0.03	-0.137	0.038	-0.024	0.083	-0.234	-0.102	0.127	-0.018	-0.079	-0.013	0.21	-0.027	0.039	0.056	0.019	-0.007
TTI1 (UniProt O43156)	-0.017	0.033	-0.049	0.003	-0.012	-0.02	-0.003	-0.032	-0.037	0.015	0	0.014	0.018	-0.049	-0.029	0.013	0.02	0.068	-0.009	0.026
TTMP isoform 3 (UniProt Q5BVD1)	0.121	-0.173	-0.023	-0.106	-0.026	-0.026	-0.08	-0.05	0.086	0.193	0.09	0	-0.034	-0.22	-0.038	-0.091	-0.02	0.296	-0.004	-0.099
UBAP2L isoform 5 (UniProt Q14157)	-0.021	-0.019	0.035	0.008	0.027	-0.184	0.065	0.009	-0.023	0.065	0.024	0.028	-0.026	-0.055	0.019	0.009	0.024	-0.529 (active)	-0.009	0.003
TPP2 (UniProt Q5VZU9)	0.043	-0.036	0.086	-0.012	0	0.131	-0.013	0	0.066	0.005	0.073	-0.025	-0.018	0.046	-0.041	0.056	0.018	-0.049	-0.017	0.061
TMEM70 (UniProt Q9BUB7)	-0.018	-0.003	-0.106	0.03	0.038	-0.073	0.011	0.006	-0.028	0.086	0.001	-0.026	0.012	-0.063	-0.002	-0.01	0.01	0.103	0.058	0.003
TJP1 isoform 2 (UniProt Q07157)	-0.002	0	0.037	-0.007	-0.082	-0.018	-0.041	-0.075	0.039	0.015	0.019	-0.001	-0.007	-0.041	0.036	0.002	-0.025	0.015	0.016	-0.014
TTK (UniProt P33981)	-0.032	-0.1	0.09	-0.034	0.004	0.039	0.258	0.054	-0.039	-0.032	0.008	0.111	0.025	-0.036	0.001	0.018	-0.008	-0.011	0.017	0.013
TUBA4A (UniProt P68366)	0.074	0.019	-0.017	-0.034	-0.01	-0.036	-0.017	0	0.036	0.032	-0.012	0.023	0.012	0.017	0.023	-0.031	-0.013	0.017	-0.017	0.012
TUBB1 (UniProt Q9H4B7)	0.011	0.091	0.005	0.01	0.022	-0.011	0.014	0.015	0.027	0.019	-0.005	-0.01	-0.003	-0.007	0	0.049	0.028	-0.036	0.002	0.012
TPM4 (UniProt P67936)	0.028	0.048	0.005	0.058	-0.012	0.001	0.009	-0.064	-0.012	0.028	-0.019	-0.021	0.003	-0.023	-0.023	-0.038	0.012	0.01	0.013	0.006
